Where a name gives a salt, the structure may show the parent alone. ± gives the standard deviation of the averaged measurements.
Test system: A549
Test: relative viability (normalised to negative control = 1, bortezomib = 0) (fraction); higher = less cytotoxic
Conditions: inflammatory serum-free RHB-A with cytokines + LPS, 5 d + 24 h CellTiter-Blue
[1] = compound 30 nM, GSK126 pretreatment: 5 uM GSK126
[2] = compound 30 nM, GSK126 pretreatment: none (vehicle)
[3] = compound 300 nM, GSK126 pretreatment: 5 uM GSK126
[4] = compound 300 nM, GSK126 pretreatment: none (vehicle)

Compound | relative viability [1] | relative viability [2] | relative viability [3] | relative viability [4]
O=C1NC(=O)/C(=C/c2ccc3c(c2)OC(F)(F)O3)S1 | 0.939 ± 0.15 | 0.969 ± 0.17 | 1.01 ± 0.14 | 0.968 ± 0.092
CCCNC(=O)Nc1ccc(Oc2ncnc3cc(OC)c(OC)cc23)cc1Cl | 0.713 ± 0.055 | 0.752 ± 0.01 | 0.775 ± 0.19 | 0.895 ± 0.087
C=CC(=O)Nc1cccc(Oc2nc(Nc3ccc(N4CCN(C)CC4)cc3)ncc2Cl)c1 | 0.802 ± 0.067 | 0.82 ± 0.095 | 0.132 ± 0.07 | 0.0677 ± 0.014
CC1(COc2ccc3c(c2)ncn3-c2ccc3cccc(N4CCC(N)CC4)c3n2)COC1 | 0.986 ± 0.081 | 0.966 ± 0.12 | 1.3 ± 0.087 | 1.34 ± 0.12
Cn1cc(-c2ccc3nnc(Sc4ccc5ncccc5c4)n3n2)cn1 | 0.807 ± 0.056 | 0.846 ± 0.079 | 0.859 ± 0.033 | 0.903 ± 0.02
COc1cc2c(Oc3ccc(NC(=O)C4(C(=O)Nc5ccc(F)cc5)CC4)cc3F)ccnc2cc1OCCCN1CCOCC1 | 0.797 ± 0.081 | 0.789 ± 0.037 | 0.57 ± 0.1 | 0.573 ± 0.074
CC(C)C[C@H](NC(=O)[C@H](CCc1ccccc1)NC(=O)CN1CCOCC1)C(=O)N[C@@H](Cc1ccccc1)C(=O)N[C@@H](CC(C)C)C(=O)[C@@]1(C)CO1 [Carfilzomib] | -0.00043 ± 0.0042 | 0.0294 ± 0.0064 | -0.00389 ± 0.00043 | -0.00499 ± 0.0011
CCC1=C[C@@H]2CN(C1)Cc1c([nH]c3ccccc13)[C@@](C(=O)OC)(c1cc3c(cc1OC)N(C)[C@H]1[C@@](O)(C(=O)OC)[C@H](OC(C)=O)[C@]4(CC)C=CCN5CC[C@]31[C@@H]54)C2 [Vinorelbine tartrate] | 0.403 ± 0.049 | 0.444 ± 0.021 | 0.376 ± 0.056 | 0.307 ± 0.025
Cn1nnc2c(C(N)=O)ncn2c1=O [Temozolomide] | 0.831 ± 0.044 | 0.837 ± 0.029 | 0.828 ± 0.067 | 0.943 ± 0.061
COc1cccc2c1C(=O)c1c(O)c3c(c(O)c1C2=O)C[C@@](O)(C(=O)CO)C[C@@H]3O[C@H]1C[C@H](N)[C@H](O)[C@H](C)O1 [Doxorubicin hydrochloride; 4'-Epiadriamycin; Doxorubicin HCl] | 0.967 ± 0.022 | 0.9737 ± 0.0065 | 0.454 ± 0.027 | 0.463 ± 0.075
CCc1cccc(CC)c1NC(=O)N1Cc2[nH]nc(NC(=O)c3ccc(N4CCN(C)CC4)cc3)c2C1 | 0.891 ± 0.14 | 0.91 ± 0.12 | 0.701 ± 0.13 | 0.557 ± 0.075
COc1cc(OC)c(/C=C/S(=O)(=O)Cc2ccc(OC)c(NCC(=O)O)c2)c(OC)c1 | 0.4 ± 0.058 | 0.303 ± 0.018 | 0.352 ± 0.015 | 0.245 ± 0.035
CC(C)n1nc(-c2cc3cc(O)ccc3[nH]2)c2c(N)ncnc21 | 0.686 ± 0.035 | 0.751 ± 0.032 | 0.37 ± 0.014 | 0.431 ± 0.043
Clc1ccc(C(c2ccccc2Cl)C(Cl)Cl)cc1 (stereo not drawn) | 0.827 ± 0.1 | 0.804 ± 0.093 | 0.832 ± 0.16 | 0.983 ± 0.12
CC(=O)Nc1nc(C)c(-c2ccc(Cl)c(S(=O)(=O)NCCO)c2)s1 | 0.61 ± 0.047 | 0.678 ± 0.015 | 0.487 ± 0.16 | 0.712 ± 0.052
COc1cc2nccc(Oc3ccc(NC(=O)Nc4cc(C)on4)c(Cl)c3)c2cc1OC [AV-951(Tivozanib)] | 0.919 ± 0.12 | 0.927 ± 0.12 | 1.1 ± 0.11 | 1.18 ± 0.18
COC(=O)Nc1ccc(-c2nc(N3CCOCC3)c3cnn(C4CCN(C(=O)OC)CC4)c3n2)cc1 | 0.691 ± 0.035 | 0.715 ± 0.019 | 0.489 ± 0.036 | 0.588 ± 0.04
CO[C@H]1C[C@@H]2CC[C@@H](C)[C@@](O)(O2)C(=O)C(=O)N2CCCC[C@H]2C(=O)O[C@H]([C@H](C)C[C@@H]2CC[C@@H](OP(C)(C)=O)[C@H](OC)C2)CC(=O)[C@H](C)/C=C(\C)[C@@H](O)[C@@H](OC)C(=O)[C@H](C)C[C@H](C)/C=C/C=C/C=C/1C [Deforolimus(MK-8669)] | 0.574 ± 0.039 | 0.591 ± 0.02 | 0.548 ± 0.03 | 0.523 ± 0.041
C[C@@H](CN1CC(=O)NC(=O)C1)N1CC(=O)NC(=O)C1 [Dexrazoxone; Dexrazoxane] | 0.828 ± 0.054 | 0.832 ± 0.093 | 0.859 ± 0.048 | 0.908 ± 0.13
OCCn1cc(-c2ccc3c(c2)CC/C3=N\O)c(-c2ccncc2)n1 | 0.948 ± 0.11 | 0.989 ± 0.093 | 1.03 ± 0.21 | 1.14 ± 0.16
Nc1nc2[nH]cc(CCc3ccc(C(=O)N[C@@H](CCC(=O)O)C(=O)O)cc3)c2c(=O)[nH]1 [Pemetrexed; Pemetrexed Disodium] | 0.89 ± 0.07 | 0.88 ± 0.078 | 0.829 ± 0.1 | 0.879 ± 0.095
S=c1[nH]cnc2nc[nH]c12 [Mercaptopurine] | 0.9493 ± 0.0049 | 0.969 ± 0.053 | 0.958 ± 0.067 | 0.984 ± 0.011
COc1cccc(-c2cc(=O)c3ccccc3o2)c1N | 0.734 ± 0.07 | 0.794 ± 0.057 | 0.726 ± 0.19 | 0.825 ± 0.078
Nc1ccn([C@@H]2O[C@H](CO)[C@@H](O)C2(F)F)c(=O)n1 [Gemcitabine hydrochloride; Gemcitabine HCl] | 0.396 ± 0.12 | 0.264 ± 0.087 | 0.39 ± 0.093 | 0.19 ± 0.087
Nc1nc(F)nc2c1ncn2[C@@H]1O[C@H](COP(=O)(O)O)[C@@H](O)[C@@H]1O [Fludarabine; Fludarabine phosphate] | 0.858 ± 0.071 | 0.879 ± 0.098 | 0.891 ± 0.089 | 0.842 ± 0.055
C#CCC(Cc1cnc2nc(N)nc(N)c2n1)c1ccc(C(=O)N[C@@H](CCC(=O)O)C(=O)O)cc1 (stereo partly drawn) [pralatrexate] | 0.878 ± 0.027 | 0.859 ± 0.075 | 0.765 ± 0.068 | 0.896 ± 0.06

Compound | relative viability [1] | relative viability [2] | relative viability [3] | relative viability [4]
CCOc1cc2ncc(C#N)c(Nc3ccc(F)c(Cl)c3)c2cc1NC(=O)/C=C/CN(C)C [Pelitinib] | 0.562 ± 0.038 | 0.504 ± 0.012 | 0.0719 ± 0.015 | 0.0851 ± 0.02
CN(C)c1ccc(-c2nc3ncc(Cl)c(N4CCN(CC(=O)Nc5nccs5)CC4)c3[nH]2)cc1 | 0.997 ± 0.11 | 0.983 ± 0.091 | 1.1 ± 0.097 | 1.07 ± 0.066
CC[C@@]1(O)C(=O)OCc2c1cc1n(c2=O)Cc2cc3c(CN(C)C)c(O)ccc3nc2-1 [Topotecan HCl; Topotecan hydrochloride] | 0.421 ± 0.033 | 0.383 ± 0.021 | 0.317 ± 0.026 | 0.221 ± 0.038
Nc1cccc2c1CN(C1CCC(=O)NC1=O)C2=O (stereo not drawn) [Lenalidomide] | 0.854 ± 0.11 | 0.789 ± 0.061 | 0.882 ± 0.059 | 0.82 ± 0.035
Cc1nc(NC(=O)N2CCC[C@H]2C(N)=O)sc1-c1csc(C(C)(C)C)n1 | 0.809 ± 0.045 | 0.869 ± 0.085 | 0.704 ± 0.044 | 0.784 ± 0.059
Cc1[nH]c(/C=C2\C(=O)Nc3ccc(S(=O)(=O)N(C)c4cccc(Cl)c4)cc32)c(C)c1C(=O)N1CCN(C)CC1 | 0.89 ± 0.053 | 0.887 ± 0.099 | 1.03 ± 0.01 | 1.03 ± 0.01
C=CC(=O)Nc1cccc(Oc2nc(Nc3ccc(N4CCN(C)CC4)cc3OC)ncc2Cl)c1 | 0.978 ± 0.051 | 0.897 ± 0.034 | 0.782 ± 0.086 | 0.87 ± 0.095
N#C/C(=C/c1ccc(O)c(O)c1)C(=O)NCc1ccccc1 [AG-490; Tyrphostin AG 490] | 0.914 ± 0.15 | 0.861 ± 0.1 | 0.879 ± 0.15 | 0.873 ± 0.11
CCN(CC)CCNC(=O)c1c(C)[nH]c(/C=C2\C(=O)Nc3ccc(F)cc32)c1C [Sunitinib; Sunitinib Malate; Sunitinib (free base)] | 0.842 ± 0.03 | 0.832 ± 0.046 | 0.896 ± 0.067 | 0.939 ± 0.097
Oc1ccc(-c2nc(-c3ccc(F)cc3)c(-c3ccncc3)[nH]2)cc1 | 1.08 ± 0.13 | 0.954 ± 0.13 | 1.36 ± 0.066 | 1.17 ± 0.19
Cc1[nH]nc2ccc(-c3cncc(OC[C@@H](N)Cc4ccccc4)c3)cc12 | 0.871 ± 0.14 | 0.766 ± 0.094 | 0.17 ± 0.011 | 0.273 ± 0.056
Cc1csc(-c2nnc(Nc3ccc(Oc4ncccc4-c4ccnc(N)n4)cc3)c3ccccc23)c1 | 0.692 ± 0.11 | 0.593 ± 0.11 | 0.512 ± 0.076 | 0.441 ± 0.061
COc1cccc2c1C(=O)c1c(O)c3c(c(O)c1C2=O)C[C@@](O)(C(C)=O)C[C@@H]3O[C@H]1C[C@H](N)[C@H](O)[C@H](C)O1 [Daunorubicin hydrochloride; Daunorubicin HCl] | 0.839 ± 0.095 | 0.765 ± 0.056 | 0.133 ± 0.019 | 0.143 ± 0.021
CNC(=O)Nc1ccc(-c2nc(N3CC4CCC(C3)O4)c3cnn(C4CCC5(CC4)OCCO5)c3n2)cc1 | 0.424 ± 0.074 | 0.432 ± 0.012 | 0.226 ± 0.011 | 0.237 ± 0.035
CC[C@@H]1C(=O)N(C)c2cnc(Nc3ccc(C(=O)NC4CCN(C)CC4)cc3OC)nc2N1C1CCCC1 | 0.451 ± 0.03 | 0.362 ± 0.021 | 0.212 ± 0.04 | 0.215 ± 0.02
COc1ccc(S(=O)(=O)N(C(C)=O)c2ccccc2/C=C/c2cc[n+]([O-])cc2)cc1 | 0.924 ± 0.032 | 0.914 ± 0.033 | 0.663 ± 0.032 | 0.623 ± 0.056
O=C1NC(=O)/C(=C\c2ccc3nccnc3c2)S1 | 0.877 ± 0.1 | 0.854 ± 0.032 | 0.915 ± 0.14 | 0.946 ± 0.17
O=C1c2ccccc2-c2n[nH]c3cccc1c23 | 0.785 ± 0.1 | 0.796 ± 0.078 | 0.801 ± 0.075 | 0.894 ± 0.15
Cn1c(Nc2ccc(C(F)(F)F)cc2)nc2cc(Oc3ccnc(-c4ncc(C(F)(F)F)[nH]4)c3)ccc21 | 0.826 ± 0.12 | 0.699 ± 0.17 | 0.427 ± 0.11 | 0.347 ± 0.037
C/C=C1\NC(=O)[C@H]2CSSCC/C=C/[C@H](CC(=O)N[C@H](C(C)C)C(=O)N2)OC(=O)[C@H](C(C)C)NC1=O [Depsipeptide] | 0.00208 ± 0.0052 | 0.00595 ± 0.0056 | -0.0034 ± 0.0005 | -0.00514 ± 0.00076
CN(C)/N=N/c1[nH]cnc1C(N)=O [Dacarbazine] | 0.931 ± 0.18 | 0.992 ± 0.11 | 1.05 ± 0.11 | 1.07 ± 0.031
COc1ccc(-c2ccc3c(N4CCOC[C@@H]4C)nc(N4CCOC[C@@H]4C)nc3n2)cc1CO | 0.392 ± 0.011 | 0.396 ± 0.016 | 0.191 ± 0.054 | 0.197 ± 0.015
CO[C@H]1C[C@@H]2CC[C@@H](C)[C@@](O)(O2)C(=O)C(=O)N2CCCC[C@H]2C(=O)O[C@H]([C@H](C)C[C@@H]2CC[C@@H](OCCO)[C@H](OC)C2)CC(=O)[C@H](C)/C=C(\C)[C@@H](O)[C@@H](OC)C(=O)[C@H](C)C[C@H](C)/C=C/C=C/C=C/1C [Everolimus; Everolimus(RAD001)] | 0.647 ± 0.072 | 0.615 ± 0.033 | 0.562 ± 0.068 | 0.582 ± 0.063
C[C@]12CC[C@H](O)CC1=CC[C@@H]1[C@@H]2CC[C@]2(C)C(c3cccnc3)=CC[C@@H]12 [Abiraterone] | 0.893 ± 0.12 | 0.869 ± 0.13 | 0.937 ± 0.15 | 1.03 ± 0.098
O=C1CCC(N2C(=O)c3ccccc3C2=O)C(=O)N1 (stereo not drawn) | 0.862 ± 0.17 | 0.862 ± 0.13 | 0.865 ± 0.06 | 0.87 ± 0.034
Cc1ccc([N+](=O)[O-])cc1S(=O)(=O)N(C)/N=C/c1cnc2ccc(Br)cn12 [PIK-75 Hydrochloride] | 0.0451 ± 0.0082 | 0.101 ± 0.062 | -0.00172 ± 0.0047 | -0.00104 ± 0.0047

Reference: the supplement of paper PMC6279402
